Measurements reported in PubChem BioAssay (NCI).
About 83,000 compounds went through this panel and 20% of them were active in at least one assay; those are over-represented in the sample as a whole.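 Single-concentration screen, 48 h exposure, 96-well plates. Endpoint: percent growth. Below 10 = active.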 Unmarked numbers belong to inactive results. The source made the active and inactive calls.

Experiments:
Assay in all cases: NCI-60 one-dose screen, 48 h (100 = growth as untreated, 0 = no growth, -100 = all killed)
Details in all cases: 10 µM unless noted
SK-MEL-2 melanoma = tested on: SK-MEL-2 melanoma
EKVX NSCLC = tested on: EKVX NSCLC
SN12C renal = tested on: SN12C renal
UO-31 renal = tested on: UO-31 renal
TK-10 renal = tested on: TK-10 renal
ACHN renal = tested on: ACHN renal
A498 renal = tested on: A498 renal
CCRF-CEM leukemia = tested on: CCRF-CEM leukemia
MOLT-4 leukemia = tested on: MOLT-4 leukemia
SR leukemia = tested on: SR leukemia
RPMI-8226 leukemia = tested on: RPMI-8226 leukemia
OVCAR-8 ovarian = tested on: OVCAR-8 ovarian
OVCAR-5 ovarian = tested on: OVCAR-5 ovarian
OVCAR-4 ovarian = tested on: OVCAR-4 ovarian
SK-OV-3 ovarian = tested on: SK-OV-3 ovarian
IGROV1 ovarian = tested on: IGROV1 ovarian
OVCAR-3 ovarian = tested on: OVCAR-3 ovarian
HS 578T breast = tested on: HS 578T breast
NCI/ADR-RES ovarian = tested on: NCI/ADR-RES ovarian
T-47D breast = tested on: T-47D breast

SMILES | growth (SK-MEL-2 melanoma) | growth (EKVX NSCLC) | growth (SN12C renal) | growth (UO-31 renal) | growth (TK-10 renal) | growth (ACHN renal) | growth (A498 renal) | growth (CCRF-CEM leukemia) | growth (MOLT-4 leukemia) | growth (SR leukemia) | growth (RPMI-8226 leukemia) | growth (OVCAR-8 ovarian) | growth (OVCAR-5 ovarian) | growth (OVCAR-4 ovarian) | growth (SK-OV-3 ovarian) | growth (IGROV1 ovarian) | growth (OVCAR-3 ovarian) | growth (HS 578T breast) | growth (NCI/ADR-RES ovarian) | growth (T-47D breast)
CN1C(=O)c2cc(Cl)nc3c(NC(=O)c4cccc(Cl)c4)c(Cl)c(NC(=O)c4cccc(Cl)c4)c1c23 | -39% (active) | 27.4% | -43.2% (active) | -61.8% (active) | 39.9% | -61.7% (active) | 96.6% | 7.27% (active) | -19.9% (active) | -44.7% (active) | 38.4% | 2.78% (active) | 88.7% | -22.7% (active) | 86.4% | -66.2% (active) | -52.7% (active) | -12.3% (active) | 27.5% | 22.1%
O=CN1N=C(c2ccc3c(c2)OCO3)CC1c1cccc(Nc2ccnc3cc(C(F)(F)F)ccc23)c1 (stereo not given) | 76.1% | 75.2% | 88.9% | 63.7% | 76.9% | 85.8% | 72.5% | 66.5% | 53.4% | 29.9% | 40.2% | 83.8% | 97.7% | 69.6% | 77.4% | 91.8% | 67.4% | 96.1% | 76.8% | 45.8%
COc1ccc(-c2nnc(N3CCN(C(=O)CN4CCN(c5ccccc5)CC4)CC3)nc2-c2ccc(OC)cc2)cc1 | 38.1% | 13% | 7.79% (active) | 26.9% | 55.3% | 26.1% | 48% | 9.28% (active) | -25.7% (active) | -32.5% (active) | -58.3% (active) | 42% | 78.6% | 24.4% | 74.4% | 34.3% | 33.8% | 55.4% | 42.1% | 16.8%
COc1ccc2nc(-c3ccc(Cl)cc3)cc(-c3nnc(SC/C(=N/O)c4ccccc4)o3)c2c1 | 61.3% | 72.8% | 17.5% | 89.7% | 75% | 47.5% | 63.5% | 54.1% | 52.5% | 7.97% (active) | 41.3% | 49.7% | 84.2% | 16.7% | 69.6% | 50.8% | 34% | 71.9% | 57.4% | 27%
CCCCn1c(=O)c(/C=C/C(=O)/C=C/c2cc3ccccc3n(CCCC)c2=O)cc2ccccc21 | 79.5% | 35.8% | -28.1% (active) | -95.1% (active) | 23.4% | 5.75% (active) | 12.8% | -0.077% (active) | 1.3% (active) | 1.82% (active) | -32.1% (active) | -0.92% (active) | 25.9% | 28.5% | 15.6% | 1.5% (active) | -15.7% (active) | 30% | 22.8% | 20.8%
C#C[C@@]1(O)[C@@H](CO)O[C@@H](n2cc(-c3ccco3)c3c(N)ncnc32)[C@@H]1O | 84.3% | 67.3% | 71.8% | 36.5% | 69.1% | 90.2% | 54.6% | 86.9% | 32.8% | 94.4% | 80.3% | 65.9% | 66.9% | 61.2% | 26.3% | -11.6% (active) | 80.3% | 49.8% | 61.7% | -17.2% (active)
CCN(CC)CC#CCOC(=O)[C@]1(C)CCC[C@]2(C)[C@H]3C[C@H]4C(C(C)C)=C[C@]3(CC[C@H]21)[C@@H]1C(=O)CCC(=O)[C@@H]14 | 72.3% | 55.9% | 57.1% | 50.9% | 95.4% | 72.5% | 102% | 20.5% | 10.7% | 10.2% | 17.5% | 39.6% | 62.4% | 36.4% | 77.8% | 64.2% | 58.5% | 69.3% | 45.7% | 35.5%
N#Cc1ccc(C2C3=C(CCCC3=O)OC3=C2C(=O)c2ccccc2C3=O)cc1 (stereo not given) | 43.7% | 63.1% | 12.6% | 85.8% | 99.7% | 66.7% | 109% | 15.8% | -6.58% (active) | 60.9% | 54.7% | 1.88% (active) | 126% | -2.83% (active) | 97.7% | 40% | -1.75% (active) | 90.8% | 6.19% (active) | 3.02% (active)
OCCNc1nc(NCCO)nc(Nc2ccc(C3=NN(c4cc(Cl)cc(Cl)c4)C(c4ccc(Cl)cc4)C3)cc2)n1 (stereo not given) | 73.7% | 20.6% | 25.1% | 18.1% | -2.42% (active) | 50.8% | 71.2% | 13.3% | 2.38% (active) | -29.5% (active) | -8.1% (active) | 20.8% | 86% | -17.6% (active) | 83.1% | -11.6% (active) | -60.4% (active) | 11.6% | 20.6% | 87.1%
CCOC(=O)c1c(C)nc2c(c1N)/C(=C/c1ccccn1)C(=O)N2Cc1ccccc1 | -26.1% (active) | 24.8% | 8.15% (active) | -65.6% (active) | 2.08% (active) | 0.89% (active) | 54.6% | 2.47% (active) | -12.8% (active) | -11.8% (active) | -25.8% (active) | -7.26% (active) | 64.1% | 47.8% | 65.9% | -10.6% (active) | -19% (active) | 33.2% | -3.17% (active) | 9.22% (active)
O=C(Nc1cc(Br)ccn1)c1cc2cc(Nc3nc(-c4ccccc4)nc4ccccc34)ccc2oc1=O | 90.8% | 109% | 110% | 75.4% | 106% | 103% | 112% | 107% | 100% | 82.2% | 108% | 103% | 115% | 111% | 103% | 115% | 113% | 107% | 113% | 98.3%
C=C1C(=O)O[C@H]2[C@H]1CC/C(C=Nc1c(N)cc(C(F)(F)F)cc1Br)=C\CC[C@@]1(C)O[C@@H]21 | -31.6% (active) | 18.1% | -21.8% (active) | -71.5% (active) | -27.3% (active) | -44.6% (active) | 55.2% | 2.83% (active) | -2.99% (active) | -4.04% (active) | -23.4% (active) | -8.6% (active) | 42.8% | 55.3% | 83.1% | -9.71% (active) | -91.9% (active) | 6.58% (active) | 9.14% (active) | -16.3% (active)
C=C1C(=O)O[C@H]2[C@H]1CC/C(COC(=O)c1cc3ccccc3o1)=C\CC[C@@]1(C)O[C@@H]21 | -34.7% (active) | -26.4% (active) | -1.94% (active) | 3.76% (active) | 39.2% | 7.04% (active) | 103% | 1.96% (active) | -9.79% (active) | -1.95% (active) | -23.7% (active) | -12.6% (active) | -18.8% (active) | -10.5% (active) | 97.2% | -40.1% (active) | -87.4% (active) | -4.65% (active) | 14.2% | -48% (active)
O=C(NC[C@H](O)CN1CCc2ccccc2C1)c1cc(NC2COC2)ncn1 | 94.4% | 111% | 95.5% | 78.2% | 96.4% | 95.9% | 116% | 98.3% | 88% | 97.2% | 107% | 97.3% | 96.4% | 91.5% | 107% | 76.9% | 104% | 122% | 98.4% | 83.4%
